D1 antagonist: blocks dopamine activation of the human D1 receptor. P21728. HEK293 TREx D1 cells, calcium flux, dopamine EC80; stronger effect = lower value. activity change, negative = inhibition, % at 10 µM. 360,000 compounds, 3.2% hits. AID 504652; in the data active = activity change below about -30%; note: % is set by controls: 0 for no effect and ±100 for the full control effect
Target sequence (P21728 whole entry, looked up): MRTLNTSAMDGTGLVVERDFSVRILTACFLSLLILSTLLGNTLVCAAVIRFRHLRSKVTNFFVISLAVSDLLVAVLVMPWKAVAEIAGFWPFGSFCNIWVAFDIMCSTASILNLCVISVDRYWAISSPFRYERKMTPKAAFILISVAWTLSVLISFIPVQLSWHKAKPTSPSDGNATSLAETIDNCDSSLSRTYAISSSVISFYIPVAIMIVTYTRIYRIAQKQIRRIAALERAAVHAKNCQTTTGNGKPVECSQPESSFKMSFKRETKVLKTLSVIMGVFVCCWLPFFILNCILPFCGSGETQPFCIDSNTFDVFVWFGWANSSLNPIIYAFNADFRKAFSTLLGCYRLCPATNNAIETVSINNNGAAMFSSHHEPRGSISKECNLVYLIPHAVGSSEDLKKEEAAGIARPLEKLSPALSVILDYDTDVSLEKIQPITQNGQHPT
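Tetracycline-induced HEK293 T-REx cells with force-coupled D1 receptor were loaded with a no-wash calcium dye. Compound was added after a 10 s baseline and read kinetically for 180 s; EC80 dopamine was then added and calcium flux followed another 180 s.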
D1 potentiator: enhances dopamine response at the human D1 receptor; P21728; HEK293 TREx D1 cells, calcium flux, dopamine EC20 potentiation; potentiation, % at 10 µM; 360,000 compounds, 0.036% hits; AID 504651; in the data active = potentiation above about 30%; note: 0% is about no effect
D3 ag: D3 dopamine receptor (human) agonism; D3R DiscoveRx beta-arrestin cells, luminescence, 90 min; 410,000 compounds, 0.58% hits; P35462; AID 652048; max activation, %; in the data active = max activation above about 30%; note: 0% is about no effect
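Cells at 1500/well, incubated overnight, then treated with pinned compounds (dopamine as control) for 90 min at 37 degrees C. DiscoveRx reagent added for 30 - 60 minutes at room temperature; luminescence read.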
D1 agonist: human D1 receptor agonism | P21728 | HEK293 T-REx D1 cells, calcium flux, agonist mode | activation, % at 2 µM | 360,000 compounds, 1% hits | AID 504660; in the data active = activation above about 30%; note: 0% is about no effect
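Tetracycline-induced HEK293 TREx D1 cells, force-coupled to calcium signalling, were dye-loaded with a no-wash calcium kit. Compound was pin-added after a 10 s baseline. Fluorescence was read kinetically at 1 cycle/s for 180 s, with calcium rises flagged as agonism.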
D3 antag: D3 dopamine receptor (human) antagonism. P35462. D3R cells, DiscoveRx beta-arrestin luminescence, antagonist mode; stronger effect = lower value. max response, negative = inhibition, %. 360,000 compounds, 2.5% hits. AID 652054; in the data active = max response below about -50%; inconclusive = no clear call, values can overlap the other calls; note: % is set by controls: 0 for no effect and ±100 for the full control effect
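Cells plated overnight at 1500 cells/well, then exposed to library compounds with dopamine controls for 90 minutes at 37 degrees C. DiscoveRx reagent added for 30–60 minutes at room temperature; luminescence read, quantitative HTS format.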
The depositor's hits bear a star; ! = a repeat was not active. Rows were chosen to be rich in hits. Some 6% of all compounds tested hit in one or more screens of this group.

Screening Cc1coc2cc3oc(=O)c(CC(=O)NCc4ccccc4)c(C)c3cc12 returned D1 antagonist 9, D1 potentiator 1, D3 ag 1 and D1 agonist 1.
Screening COc1cccc(OC)c1OCCNCC1CSc2ccccc2O1 (centres undefined) returned D3 ag -81 and D3 antag -95*.
`O=c1[nH]c2ccc([N+](=O)[O-])cc2[nH]1` gave D3 ag -12 and D3 antag 3.
`CCc1ccc(NC(=O)N2CC(C)Oc3ccc(C)cc32)cc1` (centres undefined) gave D1 antagonist 3, D1 potentiator -2, D3 ag -15 and D1 agonist 2.
For Cc1nnc(SCC(=O)NC(=O)Nc2ccc3c(c2)OCCO3)s1 the results were D1 antagonist 1, D1 potentiator -10, D3 ag -11, D1 agonist 6 and D3 antag -70*.
Screening Oc1cccc(-c2nc(-c3cccs3)c(-c3cccs3)[nH]2)c1 returned D1 antagonist 9, D1 potentiator -3, D3 ag -8 and D1 agonist 0.
CCCCC[C@]12Cc3cc(OC)c(OC)cc3C(O1)c1c(cc(C)n(-c3ccccc3)c1=O)O2 was read as D1 antagonist 10, D1 potentiator -1 and D1 agonist 0.
For CCN(CC)S(=O)(=O)c1ccc(N2CCN(S(=O)(=O)c3ccccc3C#N)CC2)nc1 the results were D1 antagonist -83*, D1 potentiator -5, D3 ag -6, D1 agonist 3 and D3 antag -10.
For O=[N+]([O-])c1cccc(S(=O)(=O)c2ccc(NCCOCCO)c([N+](=O)[O-])c2)c1 the results were D1 antagonist 1, D1 potentiator -3, D3 ag 7, D1 agonist 8 and D3 antag -3.
CCC1CCCCN1CCCNC(=O)c1[nH]c2ccccc2c1Sc1ccc(Cl)cc1 (centres undefined) was read as D1 antagonist 17, D1 potentiator 0, D3 ag 1 and D1 agonist 4.
Screening Cc1cc(C)cc(NC(=O)CSCc2cc(=O)c3cc(Cl)ccc3[nH]2)c1 returned D1 antagonist -12, D1 potentiator 2, D3 ag 2 and D1 agonist 0.
For O=C(Cc1ccccc1)Nc1ccc(Br)c(Cl)c1 the results were D1 antagonist -55*, D1 potentiator -11, D3 ag 0, D1 agonist 22 and D3 antag -14.
Cc1ccc(NC(=O)CN2C(=O)c3cccnc3Oc3ccc(Cl)cc32)cc1 was read as D1 antagonist -7, D1 potentiator 1, D3 ag 19 and D1 agonist 4.
For Cc1cc(C)nc(SCC(=O)c2ccc(O)c(O)c2)n1 the results were D1 antagonist 2, D1 potentiator -8, D3 ag 3, D1 agonist 6 and D3 antag 11.
COc1ccc(Cc2noc(CN3CCN(c4ccc(Cl)cn4)CC3)n2)cc1OC was read as D1 antagonist -31*, D1 potentiator -4, D3 ag -6, D1 agonist 15 and D3 antag -10.
Screening CCOC(=O)C1=C(Cc2ccc(OC)cc2)C(=O)c2ccccc2C1=O returned D1 antagonist -9, D1 potentiator -1, D3 ag -35, D1 agonist 27 and D3 antag -71*.
Screening COc1ccc(-c2cc(-c3n[nH]c(=S)n3-c3cc(OC)ccc3OC)[nH]n2)cc1 returned D1 antagonist 4, D1 potentiator 2, D3 ag -2, D1 agonist 1 and D3 antag 0.
`O=C(Nc1cc(S(=O)(=O)N2CCOCC2)ccc1O)c1ccc(NS(=O)(=O)c2ccc(Cl)s2)cc1` gave D1 antagonist -68*, D1 potentiator -12, D3 ag -3, D1 agonist -1 and D3 antag -11.
Screening COc1ccccc1N1CCN(CCCCN2C(=O)C3CCCN3C2=O)CC1 (centres undefined) returned D3 ag -18 and D3 antag -87*.
`CCNc1nc(NCc2ccccc2)nc(SCC(N)=O)n1` gave D1 antagonist -7, D1 potentiator -6, D3 ag -11, D1 agonist 2 and D3 antag -5.
`O=C(Nc1nc(N2C(=O)c3ccccc3C2=O)n(-c2ccccc2)n1)c1ccccc1` gave D1 antagonist 5, D1 potentiator 2, D3 ag 2, D1 agonist 0 and D3 antag 42.
For CCc1ccc(NC(=O)C(=O)NCC(c2cccnc2)N2CCN(C)CC2)cc1 (centres undefined) the results were D1 antagonist 2, D1 potentiator 9, D3 ag 6 and D1 agonist 53*.
CCOC(=O)CN1C(=O)S/C(=C/c2ccc(N3CCCCC3)o2)C1=O was read as D1 antagonist 11, D1 potentiator -2, D3 ag -1, D1 agonist 55* and D3 antag 15.
Cc1ccccc1NC(=O)CCC(=O)N/N=C/c1cc([N+](=O)[O-])ccc1O was read as D1 antagonist 6, D1 potentiator -4, D3 ag -14, D1 agonist 0 and D3 antag -58*.
`CC1CCN(C(=O)CSc2c(C(C)C)cnc3c2c(=O)n(C)c(=O)n3C)CC1` gave D1 antagonist 1, D1 potentiator -3, D3 ag 7 and D1 agonist -1.
For Cc1c(NC(=S)NC(=O)c2ccc(-c3ccc(Cl)cc3)o2)cccc1C(=O)O the results were D1 antagonist -31*, D1 potentiator -5, D3 ag -3, D1 agonist -4 and D3 antag -13.
`O=C(NC1CCCC1)c1ccc(CS(=O)(=O)c2ccc(Br)cc2)o1` gave D1 antagonist -30*, D1 potentiator -4, D3 ag -3, D1 agonist 1 and D3 antag 4.
`CN(C)c1ccc(/C=C(\Cl)c2nc3ccccc3s2)cc1` gave D1 antagonist -36*, D1 potentiator -1, D3 ag -22, D1 agonist 99* and D3 antag -1.
`CCN1c2cc(C)ccc2-n2cccc2C12CCN(C(=O)Nc1cc(OC)c(OC)c(OC)c1)CC2` gave D1 antagonist 9, D1 potentiator 1, D3 ag -1 and D1 agonist 1.
`CCCCN(Cc1ccccc1)C(=O)c1oc(=O)c2ccccc2c1-c1ccc(C)cc1` gave D1 antagonist 8, D1 potentiator -2, D3 ag 3 and D1 agonist 5.
For COc1ccc2[nH]cc(CCNC(=O)Nc3ccccc3)c2c1 the results were D1 antagonist -34*!, D1 potentiator -7, D3 ag -8, D1 agonist 4 and D3 antag -19.

Source: PubChem BioAssay
